What all share (assay): pooled miR-30 sensor sort-seq; sequence = guide strand
Settings in all cases: shRNA

Experiment [1] addresses HBA1.
The target in experiment [2] is HAX1.
Experiment [3] deals with HBB.
Experiment [4] has as its target HBA2.
Experiment [5] concerns the target HBD.
The target in experiment [6] is HBM.
For experiment [7], the target named is HBQ1.
For experiment [8], the target named is HDHD2.
For experiment [9], the target named is HHATL.
Experiment [10] has as its target HIST1H4A.
Experiment [11] concerns the target HIST2H3A.
In experiment [12] the target is HKR1.
Experiment [13] concerns the target HLA-DRA.
Experiment [14] has as its target HLA-DMA.

Drawing on the OligoGym collection, this text covers sensor-assay potency score (higher = more potent) for 84 sequences.
Also: reference of the scale not given here.

In experiment [1], AAGGGGCAAGAAGCATGGCCAC showed a sensor-assay potency score (higher = more potent) of -1.79. In [2], TACTTAAGCATTGAGTCCCGAA displayed a sensor-assay potency score (higher = more potent) of -0.493. TCTGATAGGCAGCCTGCACTGG registered a sensor-assay potency score (higher = more potent) in experiment [3] of -0.723.

TTTATTCAAAGACCAGGAAGGG came in with a sensor-assay potency score (higher = more potent) in experiment [4] of -0.785.

In [2], TAGGACTGCTATCTGCTTCGTG gave a sensor-assay potency score (higher = more potent) of 0.298. The same measure, in the same setting: to TTCACTATTCCACATATCCAAG belongs -1.52. Take AAGTAGGTCTTGGTGGTGGGGA: the sensor-assay potency score (higher = more potent) in [4] is -0.536. As to ACCACCAACTGCATCCACGTTC, the sensor-assay potency score (higher = more potent) in [5] was -1.79. As to TGAACTCGTCCTGCAGGTGGGA, in experiment [6], the sensor-assay potency score (higher = more potent) was -0.648. AACTTCATCCACGTTCACCTTG registered a sensor-assay potency score (higher = more potent) in [3] of -0.552.

As to AACAGCATCAGGAGAGGACAGA, the sensor-assay potency score (higher = more potent) in experiment [5] was -1.5. In the case of AACACTGGATTAGCAGCGGAAA, the sensor-assay potency score (higher = more potent) in experiment [6] is -1.52. Sequence AACAGCATCAGGAGTGGACAGA registered a sensor-assay potency score (higher = more potent) in [3] of -1.35. Consider TGGGCTCTGACTTGTGAGGAGC, for which the sensor-assay potency score (higher = more potent) in experiment [7] was -1.65.

In turn, TGCACGGTGAACTCGTCCTGCA gave a sensor-assay potency score (higher = more potent) in [6] of -1.03.

On to TCAGCTGAGAAAAAGTGCCCTT, for which the sensor-assay potency score (higher = more potent) in experiment [5] is -0.0837. The sequence TTGGTGCTGGGGTACACCGTGA yielded a sensor-assay potency score (higher = more potent) in experiment [6] of -1.01.

TTGTCCACGTGCTGCACCGCCG gave a sensor-assay potency score (higher = more potent) in experiment [6] of -1.46. For the sequence AGCCACACCAGCCACCACCTTC, the sensor-assay potency score (higher = more potent) in [5] is -1.62.

On to TAGGTCGTCCAGGCGCTCCACG, for which the sensor-assay potency score (higher = more potent) in experiment [7] was -1.23. ACCACCAACTTCATCCACGTTC had a sensor-assay potency score (higher = more potent) in [3] of -1.74. Turning to TGTCGTGTAGACGCCGACGTTG, in experiment [7], the sensor-assay potency score (higher = more potent) is -0.887. On the same count and under the same terms, to AAGTCTCCGGGGTAGTGCCGGG belongs -1.01. Take TGCGGGAAGTAGACCTTGGTGC: the sensor-assay potency score (higher = more potent) in experiment [6] is -0.583. For ATAACGTGGCTCAGGAACTTGT, the sensor-assay potency score (higher = more potent) in experiment [7] was -1.13. On to ATCAGGAGTGGACAGATCCCCA, for which the sensor-assay potency score (higher = more potent) in [3] was -1.55.

Sequence ACACACACCAGCACATTGCCCA displayed a sensor-assay potency score (higher = more potent) in experiment [5] of -0.428. The sequence TAGACGCCGACGTTGCTGCCCA returned a sensor-assay potency score (higher = more potent) in [7] of -0.72. TTCACTTTGCCCCACAGGGCAT yielded a sensor-assay potency score (higher = more potent) in [5] of -0.844. TTCTTTGCCAAAGTGATGGGCC displayed a sensor-assay potency score (higher = more potent) in experiment [3] of -0.0247.

As to TGCATTTGCACGGTGAACTCGT, the sensor-assay potency score (higher = more potent) in experiment [6] came to 0.113. The same measure, in the same setting: to TCCACGTGCTGCACCGCCGCGC belongs -1.37. For the sequence TGGGAGAAGTAGGTCTTCGTGG, in [7], the sensor-assay potency score (higher = more potent) was -0.972. TTGCACGGTGAACTCGTCCTGC gave a sensor-assay potency score (higher = more potent) in experiment [6] of 0.462. TTTAGTAGTTGGACTTAGGGAA: the sensor-assay potency score (higher = more potent) in [3] came to 0.165. As to AATTCCTTGCCAAAGTTGCGGG, the sensor-assay potency score (higher = more potent) in [5] is -0.612. TTCCAGGGCCTCTGTCGTGTAG: in experiment [7], the sensor-assay potency score (higher = more potent) was -1.54. Take ATTCTTTGCCAAAGTGATGGGC: the sensor-assay potency score (higher = more potent) in experiment [3] was -0.706. In turn, ACTAAAGGCACCTAGCACCTTC had a sensor-assay potency score (higher = more potent) in experiment [5] of -0.765. In turn, AGAAGTAGGTCTTCGTGGCGGG showed a sensor-assay potency score (higher = more potent) in [7] of -0.804. TCAGGTCCCAGACCTGCGCGAT showed a sensor-assay potency score (higher = more potent) in experiment [6] of -1.04. On to ATTCCTTGCCAAAGTTGCGGGC, for which the sensor-assay potency score (higher = more potent) in experiment [5] was -0.495. In experiment [7], AAGTAGGTCTTCGTGGCGGGGA yielded a sensor-assay potency score (higher = more potent) of -0.359. The sequence TAGACCACCAGTAATCTGCCCA had a sensor-assay potency score (higher = more potent) in [5] of -0.29. As to ATTAGCAGCGGAAAGTTGGCTG, the sensor-assay potency score (higher = more potent) in [6] was 0.235.

Consider TTTGCACGGTGAACTCGTCCTG, for which, in [6], the sensor-assay potency score (higher = more potent) is 0.188. The sequence TTACCAGCAGGCAGTGGCCCAG came in with a sensor-assay potency score (higher = more potent) in [7] of -1.7. On the same count and under the same terms, to TTGCTGCCCAGCTTCTTCCACA belongs -1.27.

The sequence TAACAGGTCTTGCTTGCTCTCT had a sensor-assay potency score (higher = more potent) in [8] of -0.886. The same measure, in the same setting: to TTGCTATCAGAGGTGCTCCATC belongs -0.808. The sequence TTGAGCAGGTCAGCTAAGGAGT registered a sensor-assay potency score (higher = more potent) in experiment [9] of -0.763. Same read-out and setting: to TTGTACATGATGATGGCCCAGA belongs -0.478. As to ATGTTGTCACGCAACACCTTGC, the sensor-assay potency score (higher = more potent) in experiment [10] is -1.02.

As to TAGATCAGACCAGAGATCCGCT, in experiment [10], the sensor-assay potency score (higher = more potent) was 0.162. In the case of TTAAAGTCCTGCGCGATCTCGC, the sensor-assay potency score (higher = more potent) in [11] is -0.191.

With TTCGTGTCTTCGAACAGCCCCA, the sensor-assay potency score (higher = more potent) in experiment [11] is -0.563. For the sequence TTTGACTCCTTGATAAAGCCTG, the sensor-assay potency score (higher = more potent) in experiment [12] is -0.108. Take TAAACTCGCCTGATTGGTCAGG: the sensor-assay potency score (higher = more potent) in [13] was -0.677. In the case of TGGACTTCTGGTAGCGCCGGAT, in [11], the sensor-assay potency score (higher = more potent) was -1.34.

In turn, TTCGTGAGTCACAATGCAGGAG showed a sensor-assay potency score (higher = more potent) in [14] of 0.512. The same measure, in the same setting: then TCAGCGTGAACACTTCAGCGAT, with -1.13. Regarding TAACTTAGCACAAAAGCCTTGC, the sensor-assay potency score (higher = more potent) in experiment [12] worked out at 0.138. The same measure, in the same setting: then TACCAGTACAGTCTCATGCATA, with -0.938. For TGTGTAGCGGTCAATTTCGTGA, in experiment [14], the sensor-assay potency score (higher = more potent) is -0.684.

In turn, TTACTGACAAAACAGACCAAAG returned a sensor-assay potency score (higher = more potent) in [14] of -1.69. In experiment [11], TGGCGCACAGGTTCGTGTCTTC had a sensor-assay potency score (higher = more potent) of -0.891.

As to TTGACTTCCACGTAAAGCCTCG, the sensor-assay potency score (higher = more potent) in [12] is -0.345.

In [14], TTCACTGTCAGCATGGGTGGGA displayed a sensor-assay potency score (higher = more potent) of 0.0511. In experiment [12], TACTTTGTCTGTTTCCTCTAGA gave a sensor-assay potency score (higher = more potent) of 0.778. Sequence TTAACTTAGCACAAAAGCCTTG returned a sensor-assay potency score (higher = more potent) in experiment [12] of -0.326. TCAAACATAAACTCGCCTGATT showed a sensor-assay potency score (higher = more potent) in [13] of -0.205. On to TCGTGAGTCACAATGCAGGAGA, for which, in experiment [14], the sensor-assay potency score (higher = more potent) is -0.908. TGGATGGCGCACAGGTTCGTGT had a sensor-assay potency score (higher = more potent) in [11] of -1.93. On the same count and under the same terms, then TTGCCGCCGGTCGACTTGCGAG, with -1.63. Regarding TAGATGATGAGAACAATGCCCA, in experiment [14], the sensor-assay potency score (higher = more potent) was -0.0715.

Take AAGTCAAACATAAACTCGCCTG: in experiment [13], the sensor-assay potency score (higher = more potent) was -0.837. Same read-out and setting: to TTGTCTATGAAACAGATGAGGA belongs -0.94.

For the sequence TTGACTCCTTGATAAAGCCTGG, the sensor-assay potency score (higher = more potent) in experiment [12] was -0.606. With TTTGGTATCTAGCAATGGCTGA, the sensor-assay potency score (higher = more potent) in [12] is -0.389. The sequence ATTTCGTGAGTCACAATGCAGG yielded a sensor-assay potency score (higher = more potent) in experiment [14] of -1.4.

In the case of TACCTCTGGAGGTACATTGGTG, the sensor-assay potency score (higher = more potent) in experiment [13] is -0.943. TTAAGGTTTGACTTCAGGCTAA returned a sensor-assay potency score (higher = more potent) in experiment [12] of 0.0194. AAGTCCTGCGCGATCTCGCGTA: in experiment [11], the sensor-assay potency score (higher = more potent) is -1.16.

For TCCGTCTTAAAGTCCTGCGCGA, the sensor-assay potency score (higher = more potent) in experiment [11] is -1.2.
